Laboratory results from PubChem BioAssay (EPA / NIEHS).
“And” between values parts separate entries of the source, which are not always exact repeats. Equal values may be shown once. Some structures have more than one record in an assay (separate samples or runs), and their calls can disagree. The source made the active and inactive calls. Rule for the calls: active = hit-call score of the fitted dose curve at least 0.9, where 1 is the maximum; inactive = score below 0.9.

Legend:
[1] = APR_HepG2_P-H2AX_72hr: Apredica 72-hour HepG2 Assay for H2AX Phosphorylation (AID 2282916); settings: imaging, actives raise or lower the signal;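 note: phospho-histone H2A.x immunostain intensity per cell marking DNA damage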
How it was run: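 Phospho-H2A.x imaging endpoint in HepG2 after 72 hr compound exposure (0.39–200 uM, duplicate wells). Activity derived by bidirectional curve fitting with DMSO as baseline.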

[2] = APR_HepG2_MitoMembPot_72hr: Apredica 72-hour HepG2 Assay for Mitochondrial Membrane Potential (AID 2282917); settings: imaging, actives raise or lower the signal
How it was run: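 HepG2 cells dosed 72 hr with compound at 0.39–200 uM in duplicate, 0.5% v/v DMSO final. Mitochondria stained with 250 nM MitoTracker Red CMXRos for 30 min before formaldehyde fixation, imaged by high-content fluorescence; bidirectional fit versus DMSO.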

[3] = APR_HepG2_MitoticArrest_72hr: Apredica 72-hour HepG2 Assay for Mitotic Arrest (AID 2282918); settings: high-content imaging, actives raise or lower the signal
How it was run: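 HepG2, 72 hr exposure, 0.39–200 uM in duplicate, 0.5% v/v DMSO final. Formaldehyde-fixed, Triton-permeabilized, anti-phospho-histone H3/FITC plus Hoechst. ArrayScan imaging at 20x; curves fit bidirectionally against DMSO baseline.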

[4] = APR_HepG2_P-H2AX_24hr: Apredica 24-hour HepG2 Assay for H2AX Phosphorylation (AID 2282920); settings: high-content imaging, actives raise or lower the signal
How it was run: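 HCS fluorescence imaging of phospho-H2A.x immunostain (with Hoechst 33342 nuclear counterstain) in HepG2 after 24 hr compound exposure; 10 concentrations, 0.39–200 uM, duplicate wells, 0.5% v/v DMSO. Gain or loss of signal fitted relative to DMSO baseline.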

[5] = APR_HepG2_StressKinase_24hr: Apredica 24-hour HepG2 Assay for Stress Kinase (AID 2282922); settings: HepG2 stress kinase (phospho-c-Jun) imaging, actives raise or lower the signal
How it was run: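 Read-out: phospho-c-Jun immunofluorescence (Cy3 secondary) quantified by high-content imaging at 20x, nuclei defined by Hoechst 33342. Human HepG2 liver cells dosed 24 hr, 0.39–200 uM, DMSO 0.5% v/v; gain or loss of signal fitted relative to DMSO.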

[6] = ATG_CRE_CIS: Attagene CIS-FACTORIAL HepG2 Assay for human cAMP Responsive Element (CRE) binding protein 3 (AID 2282926); settings: HepG2 CRE cis-reporter, Attagene multiplexed mRNA; actives raise or lower the signal
How it was run: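 Readout: fluorescently labelled reporter transcripts resolved by capillary electrophoresis after RT-PCR, taken 24 h post-dosing in transfected HepG2. Endogenous transcription factor activity drives each cis-element reporter; gain or loss of signal fitted relative to DMSO control.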

[7] = target: CCAAT/enhancer-binding protein beta (Homo sapiens) (UniProt P17676); assay: ATG_C_EBP_CIS: Attagene CIS-FACTORIAL HepG2 Assay for human CCAAT/Enhancer Binding Protein (C/EBP) beta (AID 2282927); settings: HepG2 Attagene cis-factorial transcription factor reporter; actives raise or lower the signal
Sequence of CCAAT/enhancer-binding protein beta (Homo sapiens) (P17676 whole entry, looked up): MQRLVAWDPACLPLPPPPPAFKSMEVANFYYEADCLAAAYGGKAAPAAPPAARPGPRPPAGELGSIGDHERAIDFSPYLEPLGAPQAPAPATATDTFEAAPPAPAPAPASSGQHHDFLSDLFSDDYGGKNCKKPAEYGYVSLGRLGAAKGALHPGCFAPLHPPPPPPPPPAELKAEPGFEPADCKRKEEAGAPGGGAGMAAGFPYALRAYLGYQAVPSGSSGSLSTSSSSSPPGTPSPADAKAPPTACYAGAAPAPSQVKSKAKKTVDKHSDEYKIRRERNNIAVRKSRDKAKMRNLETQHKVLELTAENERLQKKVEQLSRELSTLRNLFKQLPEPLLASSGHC
How it was run: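 HepG2 transiently transfected with multiplexed reporter units under cis-regulatory promoters reporting endogenous C/EBPb activity. After 24 h exposure, reporter mRNA assayed by RT-PCR, fluorescent labelling, HpaI digestion and capillary electrophoresis; bidirectional fitting versus DMSO.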

[8] = ATG_DR4_LXR_CIS: Attagene CIS-FACTORIAL HepG2 Assay for human Liver X Receptor (LXR), DR4 submotif (AID 2282929); settings: HepG2 Attagene DR4 cis-reporter, mRNA transcription; AC50: actives raise or lower the signal unless noted; outcome: actives raise or lower the signal unless noted
How it was run: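 DR4 cis-reporter in HepG2, 24 h exposure. Detection: RT-PCR, 6-FAM labelling, CE fragment analysis. Endpoint fitted bidirectionally, DMSO = baseline.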

[9] = target: Aryl hydrocarbon receptor (Homo sapiens) (UniProt P35869); assay: ATG_Ahr_CIS: Attagene CIS-FACTORIAL HepG2 Assay for human Aryl Hydrocarbon Receptor (Ahr) (AID 2282930); settings: HepG2 AhR cis-factorial reporter transcription; actives raise or lower the signal
Sequence of Aryl hydrocarbon receptor (Homo sapiens) (P35869 whole entry, looked up): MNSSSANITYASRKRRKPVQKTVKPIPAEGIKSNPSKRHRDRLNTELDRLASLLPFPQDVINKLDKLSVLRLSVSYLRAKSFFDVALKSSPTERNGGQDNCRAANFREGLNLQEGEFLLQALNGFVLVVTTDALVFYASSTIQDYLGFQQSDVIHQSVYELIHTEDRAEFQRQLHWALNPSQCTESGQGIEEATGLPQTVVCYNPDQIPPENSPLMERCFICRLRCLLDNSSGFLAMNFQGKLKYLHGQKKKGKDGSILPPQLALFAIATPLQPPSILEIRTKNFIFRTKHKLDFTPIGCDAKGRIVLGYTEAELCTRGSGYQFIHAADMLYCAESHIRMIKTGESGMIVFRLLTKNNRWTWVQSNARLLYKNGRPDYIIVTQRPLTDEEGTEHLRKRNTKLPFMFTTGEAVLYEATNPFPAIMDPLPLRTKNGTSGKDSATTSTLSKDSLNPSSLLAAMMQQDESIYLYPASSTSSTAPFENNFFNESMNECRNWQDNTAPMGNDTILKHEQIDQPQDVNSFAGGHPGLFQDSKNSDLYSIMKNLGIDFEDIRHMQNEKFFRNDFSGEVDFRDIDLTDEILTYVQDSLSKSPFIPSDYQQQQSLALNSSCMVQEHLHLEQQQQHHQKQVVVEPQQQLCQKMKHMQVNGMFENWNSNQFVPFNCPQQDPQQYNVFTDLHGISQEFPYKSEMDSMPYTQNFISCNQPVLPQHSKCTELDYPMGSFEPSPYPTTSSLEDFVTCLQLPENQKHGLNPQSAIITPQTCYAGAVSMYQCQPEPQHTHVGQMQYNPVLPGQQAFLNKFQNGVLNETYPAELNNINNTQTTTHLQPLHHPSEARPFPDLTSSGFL
How it was run: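 HepG2 cells transiently transfected with cis-element-driven multiplexed reporter units; endogenous AhR activity read as reporter mRNA 24 h after dosing, via RT-PCR, 6-FAM labelling, HpaI digestion and capillary electrophoresis. Bidirectional fit relative to DMSO.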

[10] = ATG_AP_1_CIS: Attagene CIS-FACTORIAL HepG2 Assay for human Activator Protein 1 (AP-1) (AID 2282931); settings: HepG2 Attagene cis-factorial AP-1 reporter mRNA; actives raise or lower the signal
How it was run: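 Cis-regulated reporter units transiently expressed in HepG2 report endogenous transcription-factor activity. Signal: reporter mRNA at 24 h, via RT-PCR and fluorescent capillary electrophoresis. Endpoint derived by bidirectional fitting, DMSO as negative control.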

[11] = ATG_BRE_CIS: Attagene CIS-FACTORIAL HepG2 Assay for human Bone Morphogenetic Protein (BMP) Response Element (BRE) (AID 2282933); settings: HepG2 BMP response element reporter, Attagene transcription factor profiling; actives raise or lower the signal
How it was run: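 Transient MRTU transfection of human HepG2 liver cells; 24 h compound treatment; total RNA isolated, reverse-transcribed, PCR-amplified, 6-FAM labelled, HpaI-cut, capillary electrophoresis. DMSO = negative control/baseline, bidirectional fit.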

[12] = target: Retinoic acid receptor alpha (Homo sapiens) (UniProt P10276); assay: ATG_DR5_RAR_CIS: Attagene CIS-FACTORIAL HepG2 Assay for human Retinoic Acid Receptor Alpha (RARE), DR5 submotif (AID 2282934); settings: HepG2 Attagene cis-factorial RARE DR5 reporter, mRNA; actives raise or lower the signal
Sequence of Retinoic acid receptor alpha (Homo sapiens) (P10276 whole entry, looked up): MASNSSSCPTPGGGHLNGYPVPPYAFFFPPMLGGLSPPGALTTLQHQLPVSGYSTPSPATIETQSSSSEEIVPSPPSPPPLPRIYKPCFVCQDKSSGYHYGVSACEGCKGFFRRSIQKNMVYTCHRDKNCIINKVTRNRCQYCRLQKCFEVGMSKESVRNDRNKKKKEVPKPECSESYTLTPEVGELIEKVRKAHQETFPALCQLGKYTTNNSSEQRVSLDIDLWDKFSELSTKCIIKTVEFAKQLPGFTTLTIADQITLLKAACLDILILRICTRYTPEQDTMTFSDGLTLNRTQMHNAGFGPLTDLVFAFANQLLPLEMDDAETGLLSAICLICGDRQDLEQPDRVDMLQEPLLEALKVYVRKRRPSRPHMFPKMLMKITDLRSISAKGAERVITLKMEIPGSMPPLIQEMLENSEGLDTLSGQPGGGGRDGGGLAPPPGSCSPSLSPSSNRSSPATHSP
How it was run: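 HepG2 cells transiently transfected with multiplexed reporter units; DR5 cis-element drives reporter through endogenous transcription factors. After 24 h dosing, reporter mRNA quantified by RT-PCR, fluorescent labeling, HpaI digestion and capillary electrophoresis; bidirectional fitting versus DMSO.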

[13] = target: Transcription factor E2F1 (Homo sapiens) (UniProt Q01094); assay: ATG_E2F_CIS: Attagene CIS-FACTORIAL HepG2 Assay for human E2F Transcription Factor 1 (AID 2282935); settings: HepG2 Attagene cis-reporter, E2F reporter RNA transcripts; actives raise or lower the signal
Sequence of Transcription factor E2F1 (Homo sapiens) (Q01094 whole entry, looked up): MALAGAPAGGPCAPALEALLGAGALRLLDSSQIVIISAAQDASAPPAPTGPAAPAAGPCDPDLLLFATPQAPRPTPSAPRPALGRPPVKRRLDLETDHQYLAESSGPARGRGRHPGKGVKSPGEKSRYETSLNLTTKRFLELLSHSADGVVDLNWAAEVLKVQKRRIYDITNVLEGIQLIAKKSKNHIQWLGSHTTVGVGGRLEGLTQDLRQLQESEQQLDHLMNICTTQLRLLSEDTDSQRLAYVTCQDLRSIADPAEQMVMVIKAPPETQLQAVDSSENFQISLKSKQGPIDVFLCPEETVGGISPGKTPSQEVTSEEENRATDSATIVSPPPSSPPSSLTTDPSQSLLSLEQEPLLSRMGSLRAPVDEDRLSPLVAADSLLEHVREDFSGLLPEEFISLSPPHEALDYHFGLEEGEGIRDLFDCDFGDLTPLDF
How it was run: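 Transient MRTU transfection of HepG2; 24 h compound exposure; RNA → oligo(dT) RT → PCR → FAM label → HpaI cut → CE fluorescence. Gain/loss of signal fit against DMSO.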

[14] = ATG_E_Box_CIS: Attagene CIS-FACTORIAL HepG2 Assay for human Enhancer Box (E-box) (AID 2282936); settings: HepG2 E-box cis-reporter transcription, actives raise or lower the signal
How it was run: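 Transiently transfected HepG2, endogenous TF-driven reporters, 24 h dosing. Readout: RT-PCR plus capillary electrophoresis of fluorescent reporter fragments. Gain or loss of signal fitted bidirectionally against DMSO baseline.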

[15] = ATG_M_61_CIS: Attagene CIS-FACTORIAL HepG2 Assay for M61 Transcription Factor (Internal Marker) (AID 2282937); settings: HepG2 Attagene CIS-FACTORIAL M61 internal marker reporter; actives raise or lower the signal
How it was run: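 Background-control endpoint: HepG2 cells with cis-regulated reporter constructs, 24 h exposure, reporter mRNA detected via fluorescent primer extension and capillary electrophoresis; values from bidirectional fitting with DMSO baseline.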

[16] = APR_HepG2_MicrotubuleCSK_72hr: Apredica 72-hour HepG2 Assay for Microtubule CSK Stabilty (AID 2282919); settings: HepG2 microtubule cytoskeleton, high-content imaging, actives raise or lower the signal
How it was run: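 HepG2, 72 hr cmpd exposure, 0.39–200 uM (10 pts, duplicate), 0.5% DMSO. 3.7% formaldehyde fix, 0.5% Triton perm, anti-alpha-tubulin/Cy5 plus Hoechst. HCS fluorescence intensity; bidirectional fit vs DMSO baseline; taxol as positive control.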

[17] = APR_HepG2_NuclearSize_72hr: Apredica 72-hour HepG2 Assay for Nuclear Size (AID 2282925); settings: high-content imaging, actives raise or lower the signal
How it was run: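 Read-out: nuclear diameter from Hoechst 33342 images (ArrayScan, 20x, six fields/well), via cell-cycle image analysis. HepG2 were dosed 0.39–200 uM for 72 hr in 0.5% DMSO. Bidirectional fit relative to DMSO.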

[18] = ATG_CMV_CIS: Attagene CIS-FACTORIAL HepG2 Assay for human CMV (Internal Marker) (AID 2282928); settings: HepG2 CMV promoter reporter, transcription factor profiling; actives raise or lower the signal;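 note: endpoint acts as a background internal control marker rather than a target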
How it was run: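 24 h chemical treatment, HepG2 with transient multi-reporter transfection; RNA → oligo(dT) RT → PCR → 6-FAM extension → HpaI digest → CE fluorescence. Bidirectional fit, DMSO negative control.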

[19] = ATG_AP_2_CIS: Attagene CIS-FACTORIAL HepG2 Assay for human Activator Protein 2 (AP-2) (AID 2282932); settings: HepG2 AP-2 cis-reporter, Attagene transcription factor profiling; AC50: actives raise or lower the signal unless noted; outcome: actives raise or lower the signal unless noted
How it was run: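 Read-out: fluorescent reporter mRNA via RT-PCR and capillary electrophoresis, 24 h post-dose in transiently transfected HepG2. Endogenous factors drive cis-promoter reporters; gain or loss of signal fitted bidirectionally against DMSO.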

## CC(=O)Nc1ccc(O)cc1
[1]
  outcome: inactive
[2]
  outcome: inactive
[3]
  outcome: inactive
[4]
  outcome: inactive
[5]
  outcome: inactive
[6]
  outcome: inactive
[7]
  outcome: inactive
[8]
  outcome: inactive
[9]
  outcome: inactive
[10]
  outcome: inactive
[11]
  outcome: inactive
[12]
  outcome: inactive
[13]
  outcome: inactive
[14]
  outcome: inactive
[15]
  outcome: inactive

## Cc1[nH]nc2c1N=C(c1ccccc1Cl)c1cc([N+](=O)[O-])ccc1N2
[1]
  AC50: 19.8 µM (active)
[2]
  AC50: 0.432 µM (active)
[3]
  AC50: 28.8 µM (active)
[16]
  outcome: inactive
[4]
  AC50: 24.9 µM (active)
[5]
  AC50: 19.8 µM (active)
[17]
  AC50: 0.325 µM (active)
[6]
  outcome: inactive
[7]
  outcome: inactive
[18]
  AC50: 1.58 µM (active)
[8]
  AC50: 2.67 µM (active)
[19]
  AC50: 3.12 µM (active)
[11]
  outcome: inactive
[12]
  outcome: inactive
[13]
  outcome: inactive
[14]
  outcome: inactive
[15]
  outcome: inactive

## Cc1cc(C(C)(C)C)c(O)c(C(C)(C)C)c1
[6]
  outcome: inactive
[7]
  AC50: 14.6 µM (active)
  outcome: inactive
[18]
  AC50: 25.3 µM (active) and 60 µM (active)
[8]
  AC50: 33.4 µM (active)
  outcome: inactive
[9]
  outcome: inactive
[10]
  AC50: 50.7 µM (active) and 80.6 µM (active)
[19]
  outcome: inactive
[11]
  outcome: inactive
[13]
  outcome: inactive
[14]
  AC50: 56.6 µM (active)
  outcome: inactive
[15]
  outcome: inactive

## O=C1OC2(c3ccccc31)c1cc(I)c(O)c(I)c1Oc1c2cc(I)c(O)c1I
[6]
  outcome: inactive
[7]
  outcome: inactive
[18]
  AC50: 40.5 µM (active)
  outcome: inactive
[8]
  outcome: inactive
[9]
  AC50: 15.4 µM (active) and 27.3 µM (active) and 27.9 µM (active)
[10]
  outcome: inactive
[19]
  outcome: inactive
[11]
  AC50: 88.1 µM (active) and 82.7 µM (active)
  outcome: inactive
[12]
  outcome: inactive
[13]
  outcome: inactive
[14]
  AC50: 34.6 µM (active)
  outcome: inactive
[15]
  outcome: inactive
